This assay can be described thus: NCI Yeast Anticancer Drug Screen. Data for the rad14 strain (AID 159).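 Further: 0% = growth of vehicle-treated control cultures.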 The conditions noted are these: S. cerevisiae rad14 strain growth inhibition, stronger effect = higher value. As to the method: Growth inhibition of yeast strains with defined genetic alterations is measured as a screen for potential anti-cancer activity. Selected strains with alterations in DNA damage repair or cell cycle control were exposed to compounds and growth inhibition was measured relative to vehicle treated controls. The strain used in this assay is rad14

The structures appear in SMILES notation. Compounds without any hit were thinned out: in the full panel of roughly 79,000, 15% have a hit. A number with no mark means an inactive call. Activity calls are given as the source filed them. No stated cut-off is given here; in the data, active means growth inhibition above about 70%; inactive means the rest.

In the case of `NCCNc1ccc(NCCN)c2c1C(=O)c1c(O)ccc(O)c1C2=O`, the growth inhibition (at 1.2 µM) was -4%; the growth inhibition (at 3.7 µM) is 5%; the growth inhibition (at 11.0 µM) is 18%; the growth inhibition (at 33.0 µM) is 88% (active); the growth inhibition (at 100.0 µM) was 68%.

For `Cn1c(=O)c(-c2ccccc2)c(N=[N+]=[N-])c2ccccc21`, the growth inhibition is, setting by setting: (at 1.2 µM) 12%; (at 3.7 µM) 4%; (at 11.0 µM) 5%; (at 33.0 µM) 93% (active); (at 100.0 µM) 89% (active).

In the case of `Cc1nn(-c2cc(Cl)ccc2[N+](=O)[O-])c(C)c1Cl`, the growth inhibition was -1% (at 1.2 µM); 0% (at 3.7 µM); 4% (at 11.0 µM); 2% (at 33.0 µM); 3% (at 100.0 µM).

Regarding `Cc1ccc(S/N=C\c2ccccc2O)cc1`, the growth inhibition is, setting by setting: (at 1.2 µM) -2%; (at 3.7 µM) -6%; (at 11.0 µM) -4%; (at 33.0 µM) -3%; (at 100.0 µM) 1%.

Regarding `O=C(N=Nc1cc(Cl)ccc1Cl)NNc1cc(Cl)ccc1Cl`, the growth inhibition (at 1.2 µM) is -3%; the growth inhibition (at 3.7 µM) is -4%; the growth inhibition (at 11.0 µM) was -5%; the growth inhibition (at 33.0 µM) was 2%; the growth inhibition (at 100.0 µM) is 3%.

As to `O=C1C=CC(=Nc2ccc3c(c2)Cc2cc(NC(=O)C(F)(F)F)ccc2-3)O1`, the growth inhibition was 6% (at 1.2 µM); 15% (at 3.7 µM); 32% (at 11.0 µM); 62% (at 33.0 µM); 98% (active) (at 100.0 µM).

For the molecule `COC(=O)C1=C(C(=O)OC)C2(C)C=CC1O2` (stereo not given), the growth inhibition is, setting by setting: (at 1.2 µM) 1%; (at 3.7 µM) 15%; (at 11.0 µM) 17%; (at 33.0 µM) 33%; (at 100.0 µM) 87% (active).

Turning to `CCCCCCCCCCCCCCCCCCNC`, the growth inhibition (at 1.2 µM) was -22%; the growth inhibition (at 3.7 µM) was -16%; the growth inhibition (at 11.0 µM) was -16%; the growth inhibition (at 33.0 µM) was -9%; the growth inhibition (at 100.0 µM) is 75% (active).

Source of the values: PubChem BioAssay (NCI).
